Measurements reported in PubChem BioAssay (EPA / NIEHS).
Activity calls are given as the source filed them. How the source made its calls: active means hit-call score of the fitted dose curve at least 0.9, where 1 is the maximum; inactive means score below 0.9.

Experiments:
[1] = read-out: Tumor necrosis factor receptor superfamily member 6 (Homo sapiens) (UniProt P25445); test: LTEA_HepaRG_FAS: Life Technologies and Expression Analysis (LTEA) Assay for Fas cell surface death receptor (FAS) using HepaRG (AID 2283447); conditions: mRNA level, 48 h; actives raise or lower the signal
Outline: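 Differentiated HepaRG cells in serum-free induction medium were exposed 48 h to 8 half-log concentrations up to 100 uM in 0.5% DMSO, in duplicate. FAS mRNA was measured by qRT-PCR normalised to ACTB, GAPDH and POLR2A; bidirectional fit versus DMSO.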

[2] = read-out: Fatty acid synthase (Homo sapiens) (UniProt P49327); test: LTEA_HepaRG_FASN: Life Technologies and Expression Analysis (LTEA) Assay for Fatty Acid Synthase (FASN) using HepaRG (AID 2283448); conditions: mRNA level, 48 h; actives raise or lower the signal
Outline: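 Differentiated human HepaRG cells were exposed for 48 h in serum-free induction medium to eight half-log concentrations up to 100 uM in 0.5% DMSO, in duplicate. FASN mRNA was quantified by TaqMan qRT-PCR, normalized to ACTB/GAPDH/POLR2A, and fitted bidirectionally against DMSO.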

[3] = read-out: Cyclin D2 (CCND2), CCND2 (gene 894); test: LTEA_HepaRG_CCND2: Life Technologies and Expression Analysis (LTEA) Assay for Cyclin D2 (CCND2) using HepaRG (AID 2283449); conditions: mRNA level, 48 h; actives raise or lower the signal;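 further: CCND2 transcript measured by TaqMan qRT-PCR and normalised to three housekeeping genes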
Outline: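 Chemicals in 0.5% DMSO, eight half-log concentrations from 100 uM top, were applied in duplicate for 48 h to human HepaRG cells in serum-free induction medium. CCND2 mRNA by TaqMan qRT-PCR, normalised to ACTB/GAPDH/POLR2A; bidirectional fit versus DMSO.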

[4] = read-out: Cyclin Dependent Kinase Inhibitor 1A (CDKN1A), CDKN1A (gene 1026); test: LTEA_HepaRG_CDKN1A: Life Technologies and Expression Analysis (LTEA) Assay for Cyclin Dependent Kinase Inhibitor 1A (CDKN1A) using HepaRG (AID 2283450); conditions: mRNA level, 48 h; actives raise or lower the signal
Outline: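 Read-out is CDKN1A mRNA by TaqMan qRT-PCR, normalized to three housekeeping genes and fitted in both directions against the DMSO baseline. Human HepaRG cells were treated 48 h with test chemicals up to 100 uM in half-log steps, 0.5% DMSO.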

[5] = read-out: Cyclin D1 (CCND1), CCND1 (gene 595); test: LTEA_HepaRG_CCND1: Life Technologies and Expression Analysis (LTEA) Assay for Cyclin D1 (CCND1) using HepaRG (AID 2283451); conditions: mRNA level, 48 h; actives raise or lower the signal
Outline: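 HepaRG plated 48 h, medium switched to serum-free induction medium, chemicals added in duplicate (top 100 uM, half-log steps, 0.5% DMSO) for 48 h, cells lysed, RNA measured by TaqMan qRT-PCR.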

[6] = read-out: catalase (CAT), CAT (gene 847); test: LTEA_HepaRG_CAT: Life Technologies and Expression Analysis (LTEA) Assay for catalase (CAT) using HepaRG (AID 2283452); conditions: mRNA level, 48 h; actives raise or lower the signal
Outline: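 HepaRG cells in serum-free induction medium, 0.5% DMSO vehicle, exposed 48 h in duplicate over 8 half-log concentrations from 100 uM. CAT mRNA measured by qRT-PCR, normalized to ACTB, GAPDH, POLR2A; bidirectional fit versus DMSO.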

[7] = read-out: flavin-containing dimethylaniline monooxygenases 3 (FMO3), FMO3 (gene 2328); test: LTEA_HepaRG_FMO3: Life Technologies and Expression Analysis (LTEA) Assay for flavin-containing dimethylaniline monooxygenases 3 (FMO3) using HepaRG (AID 2283453); conditions: mRNA level, 48 h; actives raise or lower the signal
Outline: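 HepaRG, 48 h exposure, 8-pt half-log series from 100 uM, 0.5% DMSO vehicle, duplicates; FMO3 transcript by Fluidigm TaqMan qRT-PCR, housekeeping-normalized; gain/loss fit vs DMSO.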

[8] = read-out: Cytochrome P450 (CYP1A1), CYP1A1 (gene 1543); test: LTEA_HepaRG_CYP1A1: Life Technologies and Expression Analysis (LTEA) Assay for Cytochrome P450 (CYP1A1) using HepaRG (AID 2283454); conditions: mRNA level, 48 h; actives raise or lower the signal
Outline: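 HepaRG, 48 h post-plating switched to serum-free induction medium; 8-pt conc-response (top 100 uM, half-log, 0.5% DMSO), duplicates, 48 h. Lysis in RLT, TaqMan qRT-PCR for CYP1A1; gain or loss vs DMSO.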

[9] = read-out: CFLAR gene, CFLAR (gene 8837); test: LTEA_HepaRG_CFLAR: Life Technologies and Expression Analysis (LTEA) Assay for CFLAR gene using HepaRG (AID 2283455); conditions: mRNA level, 48 h; actives raise or lower the signal
Outline: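 Differentiated HepaRG cells in serum-free induction medium were exposed 48 h in duplicate to eight half-log concentrations up to 100 uM in 0.5% DMSO; mRNA measured by TaqMan qRT-PCR, normalized to ACTB, GAPDH, POLR2A; bidirectional fitting versus DMSO.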

[10] = read-out: Forkhead box O1 (FOXO1), FOXO1 (gene 2308); test: LTEA_HepaRG_FOXO1: Life Technologies and Expression Analysis (LTEA) Assay for Forkhead box O1 (FOXO1) using HepaRG (AID 2283456); conditions: mRNA level, 48 h; actives raise or lower the signal
Outline: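 Differentiated HepaRG cells, in serum-free induction medium with 0.5% DMSO, exposed 48 h in duplicate to 8-point half-log series from 100 uM. FOXO1 mRNA measured by TaqMan qRT-PCR, normalized to ACTB, GAPDH, POLR2A; bidirectional fit versus DMSO.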

[11] = read-out: growth arrest and DNA damage 45 (GADD45A), GADD45A (gene 1647); test: LTEA_HepaRG_GADD45A: Life Technologies and Expression Analysis (LTEA) Assay for growth arrest and DNA damage 45 (GADD45A) using HepaRG (AID 2283458); conditions: mRNA level, 48 h; actives raise or lower the signal
Outline: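 Differentiated HepaRG cells were exposed in duplicate for 48 h in serum-free induction medium to 8-point half-log concentrations up to 100 uM in 0.5% DMSO. GADD45A mRNA was measured by TaqMan qRT-PCR, normalized to ACTB, GAPDH and POLR2A, with bidirectional fitting versus DMSO.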

[12] = read-out: Forkhead box O3 (FOXO3), FOXO3 (gene 2309); test: LTEA_HepaRG_FOXO3: Life Technologies and Expression Analysis (LTEA) Assay for Forkhead box O3 (FOXO3) using HepaRG (AID 2283459); conditions: mRNA level, 48 h; actives raise or lower the signal
Outline: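 Differentiated human HepaRG cells, 48 h post-plating, exposed in duplicate for 48 h in serum-free induction medium; 8-point half-log series from 100 uM in 0.5% DMSO. FOXO3 mRNA by TaqMan qRT-PCR, normalized to ACTB/GAPDH/POLR2A; bidirectional fit versus DMSO.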

[13] = read-out: ABC Transporter (ABCB1), ABCB1 (gene 5243); test: LTEA_HepaRG_ABCB1: Life Technologies and Expression Analysis (LTEA) Assay for ABC Transporter (ABCB1) using HepaRG (AID 2283460); conditions: mRNA level, 48 h; actives raise or lower the signal
Outline: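 HepaRG cells exposed in duplicate for 48 h in serum-free induction medium to eight half-log concentrations up to 100 uM in 0.5% DMSO. ABCB1 mRNA quantified by qRT-PCR, normalised to ACTB, GAPDH and POLR2A; fitted bidirectionally versus DMSO.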

[14] = read-out: growth arrest and DNA damage 45 (GADD45B), GADD45B (gene 4616); test: LTEA_HepaRG_GADD45B: Life Technologies and Expression Analysis (LTEA) Assay for growth arrest and DNA damage 45 (GADD45B) using HepaRG (AID 2283461); conditions: mRNA level, 48 h; actives raise or lower the signal
Outline: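 HepaRG, ~100,000 cells/well, 48 h plating; serum-free induction medium; cpd 100 uM top, half-log x8, 0.5% DMSO, duplicate, 48 h; lysis in RLT, RNA isolation, qRT-PCR; norm ACTB/GAPDH/POLR2A; bidirectional fit vs DMSO.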

[15] = read-out: ABC Transporter (ABCC3), ABCC3 (gene 8714); test: LTEA_HepaRG_ABCC3: Life Technologies and Expression Analysis (LTEA) Assay for ABC Transporter (ABCC3) using HepaRG (AID 2283462); conditions: mRNA level, 48 h; actives raise or lower the signal
Outline: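 Human HepaRG, 48 h dosing, 8-pt half-log series from 100 uM, 0.5% DMSO vehicle, duplicates. ABCC3 mRNA by TaqMan qRT-PCR, housekeeping-normalized; bidirectional curve fit vs DMSO.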

[16] = read-out: ABC Transporter (ABCB11), ABCB11 (gene 8647); test: LTEA_HepaRG_ABCB11: Life Technologies and Expression Analysis (LTEA) Assay for ABC Transporter (ABCB11) using HepaRG (AID 2283463); conditions: mRNA level, 48 h; actives raise or lower the signal
Outline: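 Differentiated human HepaRG cells in serum-free induction medium, dosed in duplicate for 48 h. Eight-point half-log series from 100 uM in 0.5% DMSO; ABCB11 mRNA by qRT-PCR, normalized to ACTB, GAPDH, POLR2A, fitted bidirectionally versus DMSO.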

[17] = read-out: ABC Transporter (ABCC2), ABCC2 (gene 1244); test: LTEA_HepaRG_ABCC2: Life Technologies and Expression Analysis (LTEA) Assay for ABC Transporter (ABCC2) using HepaRG (AID 2283464); conditions: mRNA level, 48 h; actives raise or lower the signal
Outline: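 HepaRG, 48 h post-plating; serum-free induction medium; cpd 8-pt, 100 uM top, half-log, 0.5% DMSO, duplicate, 48 h. Readout: ABCC2 mRNA by qRT-PCR, norm. ACTB/GAPDH/POLR2A. Bidirectional fit vs DMSO baseline.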

[18] = CEETOX_H295R_ESTRADIOL: CeeTox H295R High-throughput Steroidogenesis Assay for Estradiol (AID 2283440); conditions: actives raise or lower the signal;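 further: estradiol secreted into medium quantified by LC-MS/MS after dansyl derivatisation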
Outline: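 Estradiol secreted into the medium was measured by tandem mass spectrometry after liquid-liquid extraction and dansylation. Human H295R cells had been forskolin-primed (10 uM, 48 h) before a 48 h chemical exposure with 0.1% DMSO.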

[19] = CEETOX_H295R_ESTRONE: CeeTox H295R High-throughput Steroidogenesis Assay for Estrone (AID 2283441); conditions: actives raise or lower the signal;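 further: estrone secreted into medium measured by LC-MS/MS after dansyl derivatization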
Outline: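 H295R cells; 48 h forskolin (10 uM) prestimulation; 48 h compound exposure, 0.1% DMSO final. Medium estrone: MTBE extraction, dansyl derivatization, HPLC-MS/MS. Bidirectional fit vs DMSO.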

Chain of Fatty acid synthase (Homo sapiens) (P49327 whole entry, looked up): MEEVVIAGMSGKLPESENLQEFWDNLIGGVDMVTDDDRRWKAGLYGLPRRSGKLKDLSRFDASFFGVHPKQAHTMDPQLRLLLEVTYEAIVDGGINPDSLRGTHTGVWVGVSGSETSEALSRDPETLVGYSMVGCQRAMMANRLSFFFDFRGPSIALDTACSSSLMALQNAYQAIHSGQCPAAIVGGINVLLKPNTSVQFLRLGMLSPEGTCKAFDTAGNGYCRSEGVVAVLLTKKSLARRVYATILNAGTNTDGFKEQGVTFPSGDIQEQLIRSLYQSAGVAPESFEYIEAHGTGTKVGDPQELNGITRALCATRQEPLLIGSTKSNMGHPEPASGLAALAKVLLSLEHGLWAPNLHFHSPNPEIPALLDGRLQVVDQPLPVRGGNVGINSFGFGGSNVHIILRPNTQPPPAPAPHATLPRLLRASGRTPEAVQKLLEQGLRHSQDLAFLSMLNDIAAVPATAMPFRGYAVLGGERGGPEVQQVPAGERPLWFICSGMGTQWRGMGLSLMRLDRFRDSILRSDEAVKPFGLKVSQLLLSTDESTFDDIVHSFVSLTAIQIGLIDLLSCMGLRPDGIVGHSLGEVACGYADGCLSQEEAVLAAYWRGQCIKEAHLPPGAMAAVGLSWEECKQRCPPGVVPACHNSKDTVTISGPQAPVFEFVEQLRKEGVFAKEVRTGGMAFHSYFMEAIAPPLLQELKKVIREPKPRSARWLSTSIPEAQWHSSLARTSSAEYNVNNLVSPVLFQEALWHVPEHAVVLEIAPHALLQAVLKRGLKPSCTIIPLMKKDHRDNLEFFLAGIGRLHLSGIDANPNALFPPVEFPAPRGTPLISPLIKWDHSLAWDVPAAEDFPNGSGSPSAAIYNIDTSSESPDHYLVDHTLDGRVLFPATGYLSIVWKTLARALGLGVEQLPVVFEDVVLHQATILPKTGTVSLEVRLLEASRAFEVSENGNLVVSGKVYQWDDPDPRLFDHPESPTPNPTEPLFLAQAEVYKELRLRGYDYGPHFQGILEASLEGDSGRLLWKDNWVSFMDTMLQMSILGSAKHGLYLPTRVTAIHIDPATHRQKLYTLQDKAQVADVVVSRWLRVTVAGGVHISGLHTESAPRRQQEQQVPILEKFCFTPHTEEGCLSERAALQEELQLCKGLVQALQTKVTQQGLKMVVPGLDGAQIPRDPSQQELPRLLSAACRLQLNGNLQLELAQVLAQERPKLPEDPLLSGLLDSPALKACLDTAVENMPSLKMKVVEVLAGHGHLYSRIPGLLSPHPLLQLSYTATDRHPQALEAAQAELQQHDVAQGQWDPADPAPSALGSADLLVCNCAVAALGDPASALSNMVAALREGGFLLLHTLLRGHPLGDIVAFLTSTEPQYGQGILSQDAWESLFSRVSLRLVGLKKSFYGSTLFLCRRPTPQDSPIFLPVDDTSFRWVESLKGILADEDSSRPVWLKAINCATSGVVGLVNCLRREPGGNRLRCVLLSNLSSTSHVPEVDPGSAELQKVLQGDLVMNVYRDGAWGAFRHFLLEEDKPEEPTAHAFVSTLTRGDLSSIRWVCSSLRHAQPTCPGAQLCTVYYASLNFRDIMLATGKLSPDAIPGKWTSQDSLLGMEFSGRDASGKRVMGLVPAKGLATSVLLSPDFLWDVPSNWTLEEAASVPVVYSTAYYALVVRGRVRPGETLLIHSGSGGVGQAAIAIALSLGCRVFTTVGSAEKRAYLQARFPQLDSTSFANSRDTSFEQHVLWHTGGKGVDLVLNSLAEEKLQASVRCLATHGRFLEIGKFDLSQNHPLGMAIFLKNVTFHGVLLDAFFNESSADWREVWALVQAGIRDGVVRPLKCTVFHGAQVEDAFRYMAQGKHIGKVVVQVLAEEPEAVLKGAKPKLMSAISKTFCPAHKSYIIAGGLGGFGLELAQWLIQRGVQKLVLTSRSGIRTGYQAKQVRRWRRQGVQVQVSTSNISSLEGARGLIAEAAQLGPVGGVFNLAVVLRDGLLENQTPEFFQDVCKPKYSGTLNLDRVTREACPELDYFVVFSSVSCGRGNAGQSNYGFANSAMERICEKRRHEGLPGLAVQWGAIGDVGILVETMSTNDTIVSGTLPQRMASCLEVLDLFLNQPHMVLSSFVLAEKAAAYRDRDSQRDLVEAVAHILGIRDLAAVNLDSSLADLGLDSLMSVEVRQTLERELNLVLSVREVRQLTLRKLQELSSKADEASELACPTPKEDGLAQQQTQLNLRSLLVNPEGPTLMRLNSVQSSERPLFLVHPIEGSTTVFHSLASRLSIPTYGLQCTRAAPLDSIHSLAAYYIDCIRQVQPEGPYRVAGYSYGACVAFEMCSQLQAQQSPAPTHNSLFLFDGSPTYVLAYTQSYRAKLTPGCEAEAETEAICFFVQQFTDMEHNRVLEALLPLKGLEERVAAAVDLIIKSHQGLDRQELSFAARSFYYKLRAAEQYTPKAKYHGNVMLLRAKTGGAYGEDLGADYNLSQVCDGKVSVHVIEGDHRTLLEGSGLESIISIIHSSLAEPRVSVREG

For `Cn1c(=O)c2[nH]cnc2n(C)c1=O`, which outcome [1] is on record?
Its outcome is “inactive”.

What about the outcome [2] of the same compound?
Its outcome is “inactive”.

And the outcome [3]?
The outcome was “inactive”.

What about the outcome [4] of the same compound?
The outcome was “inactive”.

And the outcome [5]?
Its outcome is “inactive”.

And the outcome [6]?
Its outcome is “inactive”.

And the outcome [7]?
Its outcome is “inactive”.

And the outcome [8]?
The outcome was “inactive”.

And the outcome [9]?
Its outcome is “inactive”.

And the outcome [10]?
Its outcome is “inactive”.

And the outcome [11]?
The outcome was “inactive”.

And the outcome [12]?
Its outcome is “inactive”.

And the outcome [13]?
The outcome was “inactive”.

What about the outcome [14] of the same compound?
Its outcome is “inactive”.

What about the outcome [15] of the same compound?
Its outcome is “inactive”.

What about the outcome [16] of the same compound?
The outcome was “inactive”.

And the outcome [17]?
The outcome was “inactive”.

For `CCOc1ccc2[nH]cc(C(=O)NCc3ccccc3)c(=O)c2n1`, which outcome [18] is on record?
Its outcome is “inactive”.

What about the outcome [19] of the same compound?
Its outcome is “inactive”.

And the outcome [1]?
Its outcome is “inactive”.

What about the outcome [2] of the same compound?
Its outcome is “inactive”.

What about the outcome [3] of the same compound?
Its outcome is “inactive”.

What about the outcome [4] of the same compound?
The outcome was “inactive”.

And the outcome [5]?
Its outcome is “inactive”.

What about the outcome [6] of the same compound?
Its outcome is “inactive”.

What about the AC50 [7] of the same compound?
The AC50 was 79.6 µM (active).

What about the AC50 [8] of the same compound?
The AC50 was 34 µM (active).

And the outcome [9]?
Its outcome is “inactive”.

And the outcome [10]?
The outcome was “inactive”.

What about the outcome [11] of the same compound?
Its outcome is “inactive”.

And the outcome [12]?
The outcome was “inactive”.

And the outcome [13]?
The outcome was “inactive”.

What about the outcome [14] of the same compound?
Its outcome is “inactive”.

What about the outcome [15] of the same compound?
Its outcome is “inactive”.

What about the outcome [16] of the same compound?
Its outcome is “inactive”.

What about the outcome [17] of the same compound?
Its outcome is “inactive”.

Which outcome [1] does the source give for `CCc1cccc(CC)c1N` here?
The outcome was “inactive”.

What about the outcome [2] of the same compound?
The outcome was “inactive”.

What about the outcome [3] of the same compound?
Its outcome is “inactive”.

What about the outcome [4] of the same compound?
The outcome was “inactive”.

What about the outcome [5] of the same compound?
The outcome was “inactive”.

What about the outcome [6] of the same compound?
Its outcome is “inactive”.

And the outcome [7]?
The outcome was “inactive”.

And the AC50 [8]?
The AC50 was 50 µM (active).

What about the outcome [9] of the same compound?
Its outcome is “inactive”.

And the outcome [10]?
The outcome was “inactive”.

And the outcome [11]?
The outcome was “inactive”.

And the outcome [12]?
Its outcome is “inactive”.

And the outcome [13]?
The outcome was “inactive”.

And the outcome [14]?
The outcome was “inactive”.

What about the outcome [15] of the same compound?
Its outcome is “inactive”.

What about the outcome [16] of the same compound?
The outcome was “inactive”.

And the outcome [17]?
Its outcome is “inactive”.
